# Results published in PubChem BioAssay (NCATS).
# Results filed as inconclusive are left out. Entries that show only a call come without a potency. Active and inactive are the calls of the source. The call rests on the fitted dose curve; in most records, active means well fitted curve in the direction sought with a large enough effect; inconclusive means small, poorly fitted or top-dose-only effect, or another doubt; inactive means no such curve, though single readings can be large; an effect the other way counts as inactive or inconclusive.
# How the values were obtained:
# [1] = P-glycoprotein substrates identified in KB-3-1 adenocarcinoma cell line, qHTS therapeutic library screen (AID 1346986); further: nearly all actives have a fitted effect of over 60% in size
# Method in brief: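 Dose-response cytotoxicity, KB-3-1 vs P-gp-high KB-8-5-11, no colchicine in assay medium. Read: CellTiter-Glo at 72 h.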
# [2] = P-glycoprotein substrates identified in KB-8-5-11 adenocarcinoma cell line, qHTS therapeutic library screen (AID 1346987); further: nearly all actives have a fitted effect of over 65% in size
# Method in brief: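 In this qHTS, P-gp-rich KB-8-5-11 cells received library compounds across a concentration range. Viability was quantified by luminescence after 72 h at 37 degree C.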
SMILES,Potency [1],Potency [2]
CC(=O)O[C@@H]1[C@@H](OC(=O)/C=C/c2ccccc2)[C@@H](OC(C)=O)[C@H](O[C@H]2[C@@H]3C=CO[C@@H](O[C@@H]4O[C@H](CO)[C@@H](O)[C@H](O)[C@H]4O)[C@@H]3[C@@]3(CO)O[C@@H]23)O[C@H]1C,inactive,inactive
CC(C)CC1NC(=O)C(C)NC(=O)C(CC(C)C)OC(=O)CCCNC1=O (stereo not given),inactive,inactive
C=C(C(=O)O)C1CCC2(C)CCC(O)C(=C)C2C1 (stereo not given),inactive,inactive
COc1ccc(C(O)C(C)OC2OC(CO)C(O)C(O)C2O)cc1 (stereo not given),inactive,inactive
CC1CC[C@]2(C(=O)O)CC[C@]3(C(=O)O)C(=CCC4[C@@]5(C)CC[C@H](OC6OC(C)C(O)C(OC7OC(CO)C(O)C(O)C7O)C6O)C(C)(C)C5CC[C@]43C)C2C1C (stereo not given in full),inactive,inactive
CN[C@@H]1[C@H](O[C@H]2[C@H](O[C@@H]3[C@@H](O)[C@H](O)[C@@H](N=C(N)N)[C@H](O)[C@H]3N=C(N)N)O[C@@H](C)[C@]2(O)C=O)O[C@@H](CO)[C@H](O)[C@H]1O,inactive,inactive
CC(C)(C)NS(=O)(=O)c1cncc(-c2cc(F)c3nc(N)nn3c2)c1,inactive,inactive
Cc1cc(=O)oc2c(C=O)c(O)ccc12,inactive,inactive
CC(C)=CCC/C(C)=C/CO[C@@H]1O[C@H](CO)[C@@H](OC(=O)/C=C/c2ccc(O)cc2)[C@H](O[C@@H]2O[C@@H](C)[C@H](O)[C@@H](O)[C@H]2O)[C@H]1O,inactive,inactive
NC(=O)[C@H](O[C@@H]1O[C@H](CO)[C@@H](O)[C@H](O)[C@H]1O)c1ccccc1,inactive,inactive
